Data on three molecules can be found in publication PMC11062922 (Nature Chemical Biology, 2023).

Some test systems named below: CDK10; NEK9; PIK3C3; MAP4K2; MAP4K5; PIM2.
What all share (set-up): species or system human, MV4-11 + K-562 + COLO205 + SK-N-BE2 + OVCAR-8
Holding throughout (conditions): read-out: apparent Kd; compound concentrations:100 nM and 1000 nM (sheet 'Samples'); n = 1

The structures appear in SMILES notation.

In the case of `Cc1cc(NC(=O)c2cccc(NC(=O)/C=C/CN(C)C)c2)ccc1Nc1nccc(-c2cccnc2)n1` [JNK-IN-7], the potency estimated from few doses is 844 nM in the assay with CDK10, 1380 nM in the assay with NEK9 and 1570 nM with PIK3C3.

For `O=C(Nc1n[nH]c2nc(-c3ccccc3O)ccc12)C1CC1` [SB-711880], the potency estimated from few doses with MAP4K2 was 1460 nM; in the assay on MAP4K5, 1760 nM.

Take `Nc1nc(-c2ccc3c(N)n[nH]c3c2)cc(N2CCCCC2)n1` [GSK2228768A]: the potency estimated from few doses in the assay with PIM2 was 1410 nM.
